An excerpt weighted towards active compounds, which were near 2.4% of everything screened.
A3A deaminase – inhibitors of human APOBEC3A DNA deaminase; P31941; recombinant A3A, FAM/TAMRA ssDNA deamination fluorescence; inhibition, % at 20 µM; 0.41% of 330,000 active; AID 493011;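 active means at least 40% inhibition at 20 µM here, with at most 30% in a related deaminase screen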
Target sequence (P31941 whole entry, looked up): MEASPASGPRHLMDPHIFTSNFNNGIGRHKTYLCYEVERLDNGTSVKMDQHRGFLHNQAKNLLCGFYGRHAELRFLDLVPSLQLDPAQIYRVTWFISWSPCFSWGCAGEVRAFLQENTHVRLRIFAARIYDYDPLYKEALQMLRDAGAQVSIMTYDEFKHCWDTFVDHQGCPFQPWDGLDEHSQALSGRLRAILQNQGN
APOBEC3G inh – blocks human APOBEC3G single-stranded DNA deamination | Q9HC16 | inhibition, % at 20 µM | recombinant A3G, ssDNA deamination FAM/TAMRA fluorescence | AID 493012 | 0.28% of 330,000 active;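 active means inhibition of at least 40% at 20 µM, with no more than 30% in the related APOBEC3A deaminase screen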
Target sequence (Q9HC16 whole entry, looked up): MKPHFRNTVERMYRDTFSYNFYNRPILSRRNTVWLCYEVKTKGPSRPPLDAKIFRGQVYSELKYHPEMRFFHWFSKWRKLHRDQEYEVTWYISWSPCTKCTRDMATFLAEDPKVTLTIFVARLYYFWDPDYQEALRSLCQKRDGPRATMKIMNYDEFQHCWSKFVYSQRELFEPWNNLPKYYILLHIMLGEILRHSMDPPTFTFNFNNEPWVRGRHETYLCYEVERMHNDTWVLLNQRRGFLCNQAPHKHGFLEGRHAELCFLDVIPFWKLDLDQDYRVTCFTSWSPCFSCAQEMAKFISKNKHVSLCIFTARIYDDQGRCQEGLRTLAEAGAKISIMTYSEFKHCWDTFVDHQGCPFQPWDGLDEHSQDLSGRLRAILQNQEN
PfG6PD inh – PfG6PD (Plasmodium falciparum) enzyme inhibition; inhibition, % at 20 µM; AID 504690; PfGluPho enzyme, NADPH resazurin-diaphorase fluorescence; 0.78% of 350,000 active;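 active means inhibition reaching at least a set limit at 20 µM in the primary screen, cut at about 59% in these data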
Yeast superoxide – caloric restriction mimetics inhibiting age-related superoxide in yeast. S. cerevisiae aged cells, superoxide DHE fluorescence; hits give low values. superoxide response (% of plate mean), % at 10 µM. 0.18% of 330,000 active;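 active means superoxide response under a set limit, about three screen SD below normal, cut at about 65% in these data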;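 further: yeast aged for seven days with compound at 30 °C before DHE staining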
PfM18AAP inh-1 – blocks P. falciparum M18 aspartyl aminopeptidase; recombinant PfM18AAP, H-Glu-NHMec fluorogenic cleavage; inhibition, % at 7.35 µM; 1.2% of 290,000 active; AID 1822;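 active means inhibition above the campaign mean inhibition over all tested compounds plus 3 SD, cut at about 28% in these data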
PfM18AAP inh-2 – PfM18AAP inhibition, confirmation; recombinant PfM18AAP, H-Glu-NHMec fluorogenic cleavage; shares compounds with PfM18AAP inh-1; 28% of 2,400 active; inhibition, % at 7.35 µM;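 active means mean inhibition over replicate wells above the hit cutoff set for the earlier primary screen, cut at about 29% in these data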
CTSL1 counter – Cathepsin L (human) inhibition, confirmation; inhibition, % at 5.96 µM; 2,400 tested, under 10 active; purified cathepsin L1, Z-Leu-Arg-MCA fluorescence; shares compounds with PfM18AAP inh-1;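 active means average inhibition across replicates above the hit cutoff set in the earlier primary screen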
A number is an active result; - = inactive; . = no result shown.

SMILES	A3A deaminase	APOBEC3G inh	PfG6PD inh	Yeast superoxide	PfM18AAP inh-1	PfM18AAP inh-2	CTSL1 counter
CC(C)[C@H](NS(=O)(=O)c1ccc(Cl)cc1)C(=O)OCC(=O)NCCN1C(=O)CSC1=O	-	-	-	-	-	.	.
CN(C)CCCNC(=O)c1cc(C(=O)c2cccc(Cl)c2Cl)c[nH]1	-	-	-	-	-	.	.
COc1cccc(-n2c(=O)c3ccccc3n3c(=S)[nH]nc23)c1	-	-	-	-	36.0	-	-
COc1ccc(CNC(=O)CN2C(=O)CCSc3ccc(S(=O)(=O)N4CCCC4)cc32)cc1	-	-	-	-	-	.	.
Cc1ccc(NC(=O)/C=C/C(=O)O)c(NC(=O)c2ccccc2)c1	-	-	-	-	-	.	.
CN1CCN(NC(=O)CN2C(=O)S/C(=C\c3c(Cl)cccc3Cl)C2=O)CC1	-	-	-	-	41.5	-	-
Nn1cnnc1N/N=C/c1cccc(Cl)c1Cl	-	-	-	-	52.1	-	-
O=C(CSc1nc2ccccc2n1CCc1ccccc1)c1ccc(O)c(O)c1	.	.	-	.	44	-	-
Cc1[nH]n(-c2ccc(F)cc2)c(=O)c1/C=N/c1sc2c(c1C#N)CCCC2	-	-	-	-	33.6	-	-
O=C(NCCCn1ccnc1)Nc1ccc2c(c1)OCO2	-	-	-	-	-	.	.
C/C(=N\NC(=O)C(C)Sc1ccccc1)C(C)(C)C (stereo unspecified)	-	-	-	-	-	.	.
Cc1ccc(NS(=O)(=O)c2cc(NC(=O)c3ccc4c(c3)NC(=O)CS4)ccc2C)c(C)c1	-	-	-	-	48	-	-
COCCCn1c(=NC(C)=O)c(C#N)cc2c(=O)n3cccc(C)c3nc21	-	-	-	-	-	.	.
CC(/C=N/N1C(=O)CSC1=S)=C\c1ccccc1	-	-	-	-	42	-	-
CCN(CC)C(=O)Cn1cc([N+](=O)[O-])cc1[N+](=O)[O-]	.	.	-	.	.	.	.
CCN1CCN(C2=C(NS(=O)(=O)c3ccc(NC(C)=O)cc3)C(=O)c3ccccc3C2=O)CC1	-	-	-	-	-	.	.
Cc1n[nH]c(=S)n(NC(=O)/C=C/C(=O)Nn2c(=S)[nH]nc(C)c2=O)c1=O	.	.	-	.	35	-	-
COc1ccc(NC(C)=O)cc1NC(=O)c1ccc(C#N)cc1	-	-	-	-	-	.	.
COCCN1C=C(C(=O)OC)C(c2ccc3c(c2)OCO3)C(C(=O)OC)=C1	-	-	-	-	38	-	-
Cc1ccc(C(=O)Nc2cc(S(=O)(=O)N3CCOCC3)ccc2N2CCCC2)cc1	-	-	-	-	.	.	.
COc1cccc(NC(=O)NNC(=O)CCc2ccc(O)c(O)c2)c1	-	-	-	-	73.2	52.0	-
CC1CCC/C(=N/Nc2nc3ccccc3s2)C1 (stereo unspecified)	-	-	-	-	39	-	-
C/C(=N\NC(=O)c1ccoc1C)c1cccc2ccccc12	.	.	-	-	-	.	.
Cc1ccc(NC(=S)NNc2ccc([N+](=O)[O-])cc2S(=O)(=O)Nc2ccccc2C(=O)O)cc1C	.	.	-	-	59	-	-
Cc1ccc(O)c(Cc2cc(C)cc(Cc3cc(C)ccc3O)c2O)c1	.	.	-	.	.	.	.
SMILES	A3A deaminase	APOBEC3G inh	PfG6PD inh	Yeast superoxide	PfM18AAP inh-1	PfM18AAP inh-2	CTSL1 counter
Cc1ccc(N2C(=O)CC(N3CCN(c4ccc(F)cc4)CC3)C2=O)c(C)c1 (stereo unspecified)	-	-	-	-	-	.	.
CN(C)S(=O)(=O)c1cccc(COc2ncnc3c(Cl)cc(Cl)cc23)c1	-	-	-	-	-	.	.
Cc1cc(C)c2sc(NNC(=O)c3ccc(S(=O)(=O)N4CCc5ccccc5C4)cc3)nc2c1	-	-	-	-	-	.	.
Oc1ccc(/C=N/Nc2nn3cnnc3c3ccccc23)cc1	-	-	-	-	32.9	-	-
CCN(CC)CCCN1C=C2C(=O)C(C)(OC(=O)CCc3ccccc3)C(=O)C=C2C=C1c1ccc(C#N)cc1 (stereo unspecified)	-	-	-	-	.	.	.
Cc1cc(N2CCCC2)ccc1/C=N/n1cnnc1	-	-	-	-	32	-	-
COC(=O)c1cccc(C(=O)N2CCCC(CCC(=O)N(C)CCc3ccccn3)C2)c1 (stereo unspecified)	-	-	-	-	-	.	.
Cc1ccc(CN(C(=O)c2csnn2)C(C(=O)NC2CCCC2)c2ccccn2)cc1 (stereo unspecified)	-	-	-	-	-	.	.
COc1cc(CNc2ccc(CNc3ncn[nH]3)cc2)cc(Cl)c1OCc1ccccc1	-	-	-	-	34	-	-
O=C(O)/C=C/C(=O)NCc1cn(-c2ccccc2)nc1-c1cccc(Br)c1	-	-	-	-	36.1	-	-
CC(C)c1nnc(NC(=O)CSc2ncn[nH]2)s1	-	-	-	-	42	52	-
O=C(CN1CCCCC1)N1CCCc2c1c(=O)oc1ccc(OCc3ccccc3)cc21	-	-	-	-	-	.	.
CC(=O)Nc1ccc(S(=O)(=O)N(C)CC(=O)Nc2nc3ccccc3[nH]2)cc1	-	-	-	.	.	.	.
O=c1[nH]c(CN2CCN(c3ccccc3O)CC2)nc2scc(-c3ccccc3Cl)c12	-	-	-	-	-	.	.
CC(=O)OCCn1c2nc(=O)[nH]c(=O)c-2nc2cc(C)c(C)cc21	-	-	-	-	-	.	.
COc1ccc2c(c1OC)C(=O)OC2CC(=O)c1ccc(O)c(O)c1 (stereo unspecified)	-	-	-	-	43	-	-
CN(CC(=O)Nc1ccncc1)S(=O)(=O)c1ccc(Br)cc1	-	-	-	-	-	.	.
COCCCn1c(=O)c2ccccc2n(CC(=O)NC2CCCCC2)c1=O	-	-	-	-	-	.	.
CC(C)Oc1ccc(-c2nn(-c3ccccc3)cc2/C=c2\sc3ncnn3c2=O)cc1	-	-	.	-	58.5	-	-
Cc1ccnc(NC(=O)CNC(=O)c2ccccc2Br)c1	-	-	-	-	-	.	.
CCCOc1cc(N)ccc1C(=O)OCCN(CC)CC	-	-	-	-	.	.	.
Cn1c(SCC(=O)c2ccc(O)c(O)c2)nnc1-c1ccccc1	-	-	-	-	48	-	-
BrC(=C\c1ccccc1)/C=N/Nc1ccc2nncn2n1	-	-	-	-	32.1	-	-
C(=N\Nc1ccc2nncn2n1)/c1ccco1	-	-	-	-	33.9	-	-
COc1cc(C(=O)Nn2cnnc2)ccc1OC(F)F	-	-	-	-	45.0	-	-
SMILES	A3A deaminase	APOBEC3G inh	PfG6PD inh	Yeast superoxide	PfM18AAP inh-1	PfM18AAP inh-2	CTSL1 counter
CC(C)(C)C1CCC(=NNc2ncc(C(F)(F)F)cc2Cl)CC1 (stereo unspecified)	-	-	-	-	33	-	-
COc1ccccc1NC(=O)Nn1cnnc1	-	-	-	-	65.0	51.3	-
CCOc1ccc(Cl)cc1S(=O)(=O)N1CCC(C(=O)NCc2ccco2)CC1	-	-	-	-	-	.	.
Cc1ccc(NC(=O)CSCC(=O)Nc2ccccc2N2CCCC2)cc1	-	-	-	-	.	.	.
COc1ccc(N2CCN(C(=S)Nc3ccccc3OC)CC2)cc1	-	-	-	-	-	.	.
COc1cccc(/C=N/Nc2nnc(C)n2N)c1OCc1ccccc1Cl	-	-	-	-	41.3	-	-
CCOC(=O)Cc1nnc(NC(=O)c2ncn[nH]2)s1	-	-	-	-	46.0	-	-
